Compounds without any hit were thinned out: in the full panel of roughly 83,000, 20% have a hit.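 Compound tested at a single concentration for 48 hours in 96-well plates; a percent growth value below 10 was scored as active.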 Activity calls are given as the source filed them.

This assay deals with BT-549 breast. Put plainly: NCI-60 one-dose screen, 48 h (100 = growth as untreated, 0 = no growth, -100 = all killed). Particulars: 10 µM unless noted. As for the experimental part:
Growth inhibition of the BT-549 human tumor cell line is measured as a screen for anti-cancer activity. Cells are grown in 96 well plates and exposed to the test compound for 48 hours. Compounds are tested at a single concentration, which is 10^-5 M for most compounds. The reported endpoint is percent growth (GI% or GIPRCNT), where numbers from 0 - 100% represent growth inhibition, and numbers from -100% - 0 represent cell death. For example, a value of 40 represents 60% growth inhibition. A value of 0 means no net growth occurred over the course of the experiment. A value of -40 indicates 40% of cells at the beginning of the experiment died by the end of the experiment. A value of -100 means all cells are dead at the end of the experiment.
NCI-60 Human Tumor Cell Lines Screen was performed using the standard one-dose NCI protocol, which is described in more detail at https://dtp.cancer.gov/discovery_development/nci-60/default.htm.
Compounds with GIPRCNT values below 10 were considered active. Activity score was based on GIPRCNT using the following formula: […]
Score is 0 for GIPRCNT values of 100 or above, 50 for GIPRCNT values of 0, and 100 for GIPRCNT values of -100.
As for `CCCNC(=O)Oc1ccc(/C(=C(/C)Cc2ccc(OC)cc2)c2ccc(OCCN3CCCCC3)cc2)cc1`, the growth is 92.9% (inactive). In the case of `O=C(Nc1cccc(Cn2c(=O)[nH]c3ccc(Oc4ncccn4)cc3c2=O)c1)c1cccc(F)c1` it was 71.4% (inactive). For the compound `O=C(/C=C1\C(=O)N(Cc2ccc([N+](=O)[O-])cc2)c2ccccc21)c1ccc(OCCN2CCCCC2)cc1`, the growth is -80% (active).

Turning to `CCCCCCCCCCCC(=O)OC(C)C(=O)Nc1ccccc1` (stereo not given), the growth is 82% (inactive).

Take `Brc1c(-c2ccncc2)nc2n1CCS2`: the growth is 105% (inactive). Then `O=C(OCC1CC2(Cl)C(Cl)=C(Cl)C1(Cl)C2(Cl)Cl)C1C(C(=O)OCC2CC3(Cl)C(Cl)=C(Cl)C2(Cl)C3(Cl)Cl)C2(Cl)C(Cl)=C(Cl)C1(Cl)C2(Cl)Cl` (stereo not given), with 97.5% (inactive); and `Cc1ccc(C(=O)NN)cc1`, with 98.8% (inactive). In the case of `CCOC(=O)c1c2c(cn1Cc1ccccc1)-c1oncc1CC2` it was 94.5% (inactive).

For `COc1cc(/C=C/C(=O)/C=C(/C=C/c2ccc(OC(C)=O)c(OC)c2)OB(F)F)ccc1OC(C)=O`, the growth was 37.3% (inactive). In the case of `NC(=O)CC(NC(=O)COc1ccc(Cl)cc1Cl)C(=O)O` (stereo not given) it was 108% (inactive); in that of `COC(=O)C(C)[C@H]1CC[C@@H]2[C@]1(C)CC=C1[C@]23C=C[C@]2(C[C@@H](OC(C)=O)CC[C@]12C)C(C(=O)OC)C3C(=O)OC` (stereo not given in full), 101% (inactive). Then `COC(=O)/C(Br)=C/c1c[nH]c2ccc(Br)cc12`, with 88.7% (inactive); and `CCS(=O)(=O)OCCO[C@H]1Cc2cc3ccc(=O)oc3cc2OC1(C)C`, with 100% (inactive); and `CCOC(=O)c1c(C)oc2ncnc(Nc3ccc(NC(=O)Nc4cccc(Cl)c4)cc3)c12`, with 61.6% (inactive). Then `O=C(Nc1ccccc1)Nc1ccc(Nc2ncnc3sc4c(c23)CCCC4)cc1`, with 109% (inactive). Turning to `CCOC(=O)CSSCC(=O)OCC`, the growth is 110% (inactive).

Take `COc1ccccc1C(=O)Nc1cccc(-c2cc(=O)c3c(OC)c(OC)c(OC)cc3o2)c1`: the growth is 45.9% (inactive). Then `CC(C)OC(=O)c1ccc2n1CCCc1cnc(Nc3ccccc3)nc1-2`, with 86.4% (inactive); and `COc1cc2oc(-c3ccc(NC(=O)c4ccccc4)cc3)cc(=O)c2c(OC)c1OC`, with 75.6% (inactive); and `CN1NC(c2ccccc2)NN(C)C1=O`, with 109% (inactive). As for `CCN(CC)CCNc1ncnc2c1cnn2-c1ccc(Cl)cc1`, the growth was 95.1% (inactive). In the case of `COc1cc(/C(=C2/O[C@@H]([C@H]3COC(C)(C)O3)[C@H]3OC(C)(C)O[C@@H]23)c2ccc3c(c2)OCO3)cc(OC)c1OC`, the growth was 79.5% (inactive). In the case of `CCn1cnc(C[C@H](NC(=O)[C@@H](NC(=O)Nc2cc(C(F)(F)F)cc(C(F)(F)F)c2)C(C)C)C(=O)OC)c1` it was -97.6% [100 µM] (active). Then `COC(=O)c1cc(Nc2ccc(O)c3c2C(=O)c2c([N+](=O)[O-])ccc(O)c2C3=O)cc(C(=O)OC)c1`, with 44.7% (inactive); and `CCOc1ccccc1/C=N\N=C(N/N=C/c1ccccc1OCC)N/N=C/c1ccccc1OCC`, with 31.8% (inactive); and `CCCCCSc1ccc2nc(NC(=O)OCC)sc2c1`, with 37.2% (inactive). Then `O=C(Cc1ccccc1[N+](=O)[O-])c1ccc2c(c1)OCO2`, with 92.1% (inactive). For `COc1cc(-c2nc(/C=C3/C(=O)Nc4ccccc43)c3ccccn23)cc(OC)c1OC`, the growth was 94% (inactive).

Take `CCN(CC)CCCNc1c2ccc(Cl)cc2nc2ccc(OC)cc12`: the growth is -20.4% (active). In the case of `CCCCCCCCCC(C)NC(=O)CCl` (stereo not given), the growth was 88.8% (inactive). Then `COc1ccc(Oc2[nH]n(C3=Nc4ccccc4Sc4ccccc43)c(=O)c2C#N)cc1`, with 98.2% (inactive); and `O=C(Nc1ccc(Cl)cn1)C1(c2ccccc2)CCCCC1`, with 98.4% (inactive); and `O=C(O)/C(Br)=C/c1c[nH]c2ccc(Br)cc12`, with 121% (inactive). `C/C(=N\Nc1ccc(Cl)cn1)c1ccc2ccccc2n1`: the growth was 21.6% (inactive).

For `O=C(O)c1occ(Cl)c1Cl`, the growth is 130% (inactive).

With `Cc1ccc2c(O)c(O)cc(NC(C)CCCN)c2n1` (stereo not given), the growth is 91.1% (inactive).

On to `Oc1ccccc1\C=N/N=C/C=C/c1ccccc1`, for which the growth was 91.4% (inactive).

On to `COc1cc2ncnc(-n3ncc4cc(NC(=O)Nc5ccccc5)ccc43)c2cc1OC`, for which the growth is 24.9% (inactive).

`O=C(Nc1cccc(Cn2c(=O)[nH]c3ccc(Oc4ncccn4)cc3c2=O)c1)c1ccc(Cl)cc1`: the growth is 41.6% (inactive). Then `COc1ccc(C(=O)c2no[n+]([O-])c2C(=O)c2ccc(OC)cc2)cc1`, with 50.3% (inactive).

These data come from PubChem BioAssay (NCI).
